Rows were chosen to be rich in hits. Some 1.9% of all compounds tested hit in one or more screens of this group.
EP2 mod – modulators of human EP2 prostaglandin E2 receptor; P43116; EP2-expressing cells, cAMP HTRF FRET, PGE2 co-stimulation; induction, % at 25 µM; 260,000 compounds, 0.83% hits;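 active = compounds whose cAMP rise, as percent of the full-agonist control response, exceeds 60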;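 also: rat C6 glioma line stably carrying human EP2 under a CMV promoter; the protocol text gives 20 µM as final concentration; 100% = response of wells given 1 µM PGE2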
Target sequence (P43116 whole entry, looked up): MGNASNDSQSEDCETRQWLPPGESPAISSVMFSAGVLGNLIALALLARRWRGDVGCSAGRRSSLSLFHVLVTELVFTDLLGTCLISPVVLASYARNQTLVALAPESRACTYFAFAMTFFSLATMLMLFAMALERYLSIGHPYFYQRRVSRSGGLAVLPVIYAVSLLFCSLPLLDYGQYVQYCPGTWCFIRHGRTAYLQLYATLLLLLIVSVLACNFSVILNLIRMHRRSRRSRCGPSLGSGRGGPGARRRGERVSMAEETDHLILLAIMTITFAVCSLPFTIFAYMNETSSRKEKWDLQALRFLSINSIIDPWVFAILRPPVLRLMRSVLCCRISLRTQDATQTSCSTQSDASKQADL
S1P4 antag – antagonists of human S1P4 receptor | O95977 | S1P4-expressing cells, antagonist mode, reporter read-out | inhibition, % at 4.98 µM | 220,000 compounds, 0.26% hits | AID 1510; in the data active = inhibition above about 29%;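 also: 0% = wells stimulated with agonist and 100% = vehicle wells without agonist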
PGE2 EP2 inh – EP2 receptor (human) inhibition; P43116; C6 glioma cells expressing human EP2, cAMP TR-FRET; cells stimulated with saturating PGE2; inhibition, % at 25 µM; 260,000 compounds, 0.52% hits;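 active = percent inhibition above 40 after rounding to a whole number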;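 also: rat C6 glioma host cells with rolipram phosphodiesterase inhibitor present; the protocol text gives 20 µM as final concentration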
Pf gamet viab – kills late stage P. falciparum gametocytes | inhibition, % at 10.9 µM | AID 743093 | P. falciparum stage V gametocytes, ATP luminescence, 24 h | 150,000 compounds, 0.065% hits;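 active = inhibition above the mean plus 3 SD of compounds within the control limits, set per campaign, cut at about 38% in these data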;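 also: 0% = DMSO wells and 100% = medium only without gametocytes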
S1P4 ag – agonists of human S1P4 receptor | S1P4-expressing cell line, agonist reporter assay | 220,000 compounds, 0.35% hits | O95977 | activation, % at 4.98 µM | AID 1509; in the data active = activation above about 11%;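 also: 0% = DMSO vehicle and 100% = reference agonist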
S1P3 antagonist – antagonists of human S1P3 receptor; Q99500; CHO S1P3 NFAT-BLA reporter, FRET fluorescence, antagonist mode; AID 485; 170,000 compounds, 0.27% hits; inhibition, % at 4.98 µM;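 active = inhibition above the plate cutoff, the mean inhibition of test wells on that plate plus 3 SD, cut at about 28% in these data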;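 also: cells challenged with S1P at its EC80 of 0.8 µM; blue over green emission ratio from cleaved BLA substrate after 4 h stimulation; 0% = S1P-stimulated wells and 100% = unstimulated DMSO-only wells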
The depositor's hits bear a star; . = not tested or not shown; ! = a repeat was not active.

SMILES	EP2 mod	S1P4 antag	PGE2 EP2 inh	Pf gamet viab	S1P4 ag	S1P3 antagonist
C[N+]1(CCCC[N+]2(C)CCCCCCC2)CCCCCCC1	20	.	46*	.	.	.
CCC(=O)N(Cc1ccco1)Cc1cc2cc(C)cc(C)c2[nH]c1=O	-20	.	11	.	.	.
Cc1csc(NC(=O)CSc2ncnc3sc(C)c(C)c23)n1	17	.	12	.	.	.
O=C(O)c1ccccc1CSc1nnc2c(n1)[nH]c1ccccc12	61*	-10	15	11	2	-15
N#Cc1ccc(-c2ccc3c(c2)OCO3)nc1SCC(=O)Nc1ccc(F)cc1F	-14	.	9	.	.	.
O=C1C2CCCN2C(c2cccc(F)c2)N1c1cccc(Cl)c1 (stereo not drawn)	22	-11	5	.	1	68*
NC(=O)c1c(NC(=O)CN2CCCCCC2)sc2c1CCCC2	-101	.	11	.	.	.
CCC(C)(C)n1nnnc1C(c1cc2cc(C)cc(C)c2[nH]c1=O)N1CCCC(C)C1 (stereo not drawn)	86*	.	10	.	.	.
O=C(Nc1ccc(Cl)cc1)c1sccc1-n1cccc1	63*	-7	-1	7	1	14
CCOc1ccc(/C(O)=C2\C(=O)C(=O)N(c3cc(C)on3)C2c2ccccc2OC)cc1 (stereo not drawn)	32	-4	40*	.	0	-6
CCn1cncc1CN1CCC(O)(c2ccccc2F)CC1	-30	.	3	.	.	.
CN(C)[C@H]1C(=O)C(C(=O)NCN2CCCC2)=C(O)[C@@]2(O)C(=O)C3=C(O)c4c(O)cccc4[C@](C)(O)[C@H]3C[C@H]12	7	.	44*	.	.	.
COc1cc(/C=N/Nc2ccc(Cl)c(C(=O)O)c2)ccc1OC(=O)c1cccs1	0	-15	0	.	12*	-6
CCCN(Cc1ccccc1)C(=S)Nc1ccc(C(C)=O)cc1	-2	4	5	-5	0	-7
NC(=O)N[C@H](CC(=O)O)C(=O)O	-24	.	12	.	.	.
Cc1nn(-c2cc(C)c3ccccc3n2)c2c1CCC2	64*	-10	0	.	1	-10
CCOc1ccc(-c2nnn(CC(=O)Nc3ccc(C(C)=O)cc3)n2)cc1OCC	-61	.	10	.	.	.
CCOC(=O)c1cc2sccc2n1Cc1cccc(F)c1	85*	.	9	.	.	.
Cn1c(-c2c(N)n(CCc3ccccc3)c3nc4ccccc4nc23)nc2ccccc21	30	17	9	.	-3	.
COCCN1C(=O)C(=O)/C(=C(\O)c2ccc(OC)cc2C)C1c1cccs1 (stereo not drawn)	46	.	18	.	.	.
Cc1ccc(S(=O)(=O)N2CCC(C(=O)O)(c3ccccc3)CC2)cc1	19	.	43*	.	.	.
CC1(C#N)c2ccccc2C(Br)=CN1C(=O)c1ccccc1 (stereo not drawn)	.	.	.	-55	.	.
CSc1ccc2c(c1)N(CCC1CCCCN1C)c1ccccc1S2 (stereo not drawn)	-19	-6	13	.	1	4
CCCCC1C(=O)CC[C@H]2[C@@H]1CC(=O)[C@@H]2C/C=C\CCCC(=O)O (stereo partly drawn)	80*	-17	14	.	1	-4
CCc1cc2cc3c(cc2nc1SCC(=O)Nc1ccc(OC)c(OC)c1)OCO3	74*	.	10	.	.	.
SMILES	EP2 mod	S1P4 antag	PGE2 EP2 inh	Pf gamet viab	S1P4 ag	S1P3 antagonist
CCOC(=O)C1CCN(C(=O)c2ccco2)CC1	-1	-9	10	-1	1	69*
O=C(O)c1c(Cl)c(Cl)c(Cl)c(Cl)c1C(=O)Nc1ccc2cn[nH]c2c1	-4	.	58*	.	.	.
Cc1cccc(C)c1N1CCN(C(=O)c2cc3cc(Cl)cc(Cl)c3oc2=O)CC1	31	.	7	.	.	.
C[N@@+]1(Cc2ccc(Cl)c(Cl)c2)CCC[C@@H]1c1ccc[n+](Cc2ccc(Cl)c(Cl)c2)c1	-1	.	50*	.	.	.
O=C(N/N=C/c1cc([N+](=O)[O-])ccc1O)c1cc(-c2ccccc2)nc2ccccc12	18	-9	1	0	1	-14
COc1ccc2nc(Nc3nc(C)c(C(C)=O)s3)sc2c1	-21	-13	12	.	1	16
CCOC(=O)c1cc2c(ccn2C)n1Cc1ccccc1Cl	63*	0	7	-1	0	-14
C[C@@]12C[C@H](O)[C@@H]3[C@H](CCC4=CC(=O)CC[C@]43C)[C@H]1CC[C@H]2c1csc(-c2ccccc2)n1	36	.	40*	.	.	.
CCC(C)Oc1nc(C)cc(C)c1S(=O)(=O)c1ccccc1C (stereo not drawn)	64*	-9	12	-29	0	.
Cc1cc(C)c2c(=O)n(CC(=O)NC3CCCC3)sc2n1	-51	21	118*	1	1	-5
CCS(=O)(=O)c1cc([N+](=O)[O-])c(Br)s1	-119	.	74*	.	.	.
Cc1cccc(C2(O)CCN(C(=O)c3[nH]nc(-c4ccccc4)c3C)CC2)c1	-109	.	4	.	.	.
COC(=O)c1c(NC(=O)c2cccc(OC)c2)sc(C(=O)Nc2cccc(OC)c2)c1C	-13	.	9	.	.	.
Cc1cc(/C=c2/sc3nc4ccccc4n3c2=O)c(C)n1-c1ccccn1	-26	-14	13	-21	25*	.
O=C(NC1CCCCC1)C(c1ccco1)N(C(=O)Cc1cccs1)c1ccc(F)cc1 (stereo not drawn)	66*	.	10	.	.	.
CCC(=O)/C=C1/Sc2ccccc2N1CC	-32	21	12	.	0	.
CN(C)Cc1ccc(-c2cc3onc(-c4ccccc4)c3c(=O)n2C)cc1	-14	.	44*	.	.	.
CC(C)c1nc(SCC(=O)c2ccc(F)cc2)c2ccccc2n1	63*	-7	8	.	2	4
C=C(C)Cn1c(SCCC)nc2ccccc2c1=O	94*	.	14	.	.	.
COCCNC(=O)CN1C(=O)COc2ccc(C)cc21	10	.	16	.	.	.
c1ccc(CSc2nnc3c4ccccc4c4ccccc4c3n2)cc1	25	2	55*!	.	-1	-11
Cc1ccc(OCc2nn3c(-c4ccco4)nnc3s2)cc1	63*	-16	6	15	1	-8
COc1cc(NS(=O)(=O)c2ccc(NC(=S)NC(=O)C3CCCC3)cc2)nc(OC)n1	-77	8	15	.	0	.
CN(C)c1ccc(C(=C2C=CC(=[N+](C)C)C=C2)c2ccc(N(C)C)cc2)cc1	-73	.	29	.	.	.
N[C@@H](CSC1(c2ccc(Cl)cc2)c2ccccc2-c2ccccc21)C(=O)O	5	.	44*	.	.	.
CCOc1cccc2cc(-c3nnc(-c4ccccc4)o3)c(=O)oc12	.	.	.	.	.	65*
CC(=O)c1sc(-c2ccc(F)cc2)cc1NS(=O)(=O)c1ccc(C)cc1	-12	8	19	19	1	-8
COc1ccc(CC(=O)NCc2ccc3c(c2)OCO3)cc1	30	3	6	-62	1	.
CC(/C=C1\SC(=S)N(c2ccc(C(=O)O)cc2)C1=O)=C\c1ccccc1	14	-3	5	13	0	2
